According to the supplement of paper PMC6555819:

Legend:
Experiment in all cases: PBM binding z-score (relative to random genomic background probes); higher = stronger binding; sequences stand for … in GC…GCGATTGACAGCGTAGAATGAAGG
[1] = system: PPARg:RXRa DBDmut IVT, anti-RXR (DBD mutation: RXRa K156A/R161A, NR concentration 270 nM, RXRa partner concentration 90 nM)
How it was run: (§1)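 Scanned fluorescence from custom Agilent 4×180K protein-binding microarrays was regression-normalized. Binding z-scores use random background probes as reference. Ligand-free nuclear receptor dimers were incubated on the arrays for 1 h and detected with antibodies against each partner (one per run).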

[2] = system: PPARg:RXRa IVT, anti-PPARg (NR concentration 270 nM, RXRa partner concentration 90 nM)
How it was run: as §1

[3] = system: PPARg DBDmut:RXRa IVT, anti-PPARg (DBD mutation: PPARg1 K132A/R137A, NR concentration 270 nM, RXRa partner concentration 90 nM)
How it was run: as §1

[4] = system: PPARg DBDmut IVT, anti-PPARg (DBD mutation: PPARg1 K132A/R137A, NR concentration 270 nM)
How it was run: as §1

[5] = system: PPARg homodimer (NR concentration 180 nM)
How it was run: as §1

[6] = system: PXR:RXRa (NR concentration 270 nM, RXRa partner concentration 90 nM)
How it was run: as §1

[7] = system: PXR homodimer (NR concentration 270 nM)
How it was run: as §1

[8] = system: RARa:RXR (NR concentration 270 nM, RXRa partner concentration 90 nM)
How it was run: as §1

[9] = system: RARa homodimer (NR concentration 270 nM)
How it was run: as §1

[10] = system: RARb:RXRa (NR concentration 270 nM, RXRa partner concentration 90 nM)
How it was run: as §1

Sequence	PBM binding z-score [1]	PBM binding z-score [2]	PBM binding z-score [3]	PBM binding z-score [4]	PBM binding z-score [5]	PBM binding z-score [6]	PBM binding z-score [7]	PBM binding z-score [8]	PBM binding z-score [9]	PBM binding z-score [10]
CCTTGCAGGCCAGGGTCACTCAAGCATTTCGCTT	1.64	1.87	-0.933	-1.48	0.75	2.65	-0.433	3.33	-0.43	2.79
CCTCGGAGGACAACATGAGGTCAGAGCTGCCAGA	0.44	0.437	-0.816	-1.02	1.69	2.8	0.437	2.67	0.194	3.04
TGTATTAGTTGATTAGGGCAACCGAAACAGCGGA	0.222	1.62	1.15	1.19	1.28	-0.072	0.169	0.311	1.53	0.862
CCTTACGGGTCACTAACAGGTTATAGCATTTGGA	2.88	3.68	1.26	0.395	2.62	3.28	0.184	4.08	1.72	3.92
TAGTCTAGGTCAGATCGGGCCAGTATACGCTATA	4.19	4.5	1.78	1.67	1.18	1.33	-0.0787	1.54	-0.273	3.25
CCGACTGGGGCATAGGTTACCATACTCAGTACGA	2.91	4.3	-0.132	-0.537	0.866	0.141	-0.441	0.637	-0.24	0.735
TTCCCAAGGTGAAAGGTCGTTGATGCACGCCTTG	1.67	4.56	0.3	-0.0355	1.79	4.12	0.342	5.56	-0.11	3.13
TCGTGTAGATCAATAGAGGTTAAGAAAGTGCGCT	1.64	0.537	-0.0229	-0.0334	0.586	2.99	0.386	1.79	0.575	0.822
TCGAGTAGGTTTGGGGCATTCAGAATGGCGTCGA	0.667	-0.179	-0.869	-0.587	-0.00492	-0.143	-0.414	-0.156	-0.479	-0.00663
ACAGACAGGGGATGAAGGTAACTCAGGCTATCAT	-0.0159	0.23	0.918	0.962	0.411	0.126	0.556	-0.0712	0.0686	0.299
CTCGAACGGTCGGTTGAGGTGAGTATACGGATAA	-0.509	-0.343	-0.772	-0.429	-1.41	-0.224	-0.776	0.779	-1.48	0.604
TGTTAAAGTTCAAAGGTAACGTAAGTATCCACAC	0.162	3.26	2.15	2.02	3.98	5.77	4.11	6.35	1.41	4.93
TCTGCTAGGTCAACTATGGTCAGCTAATCTGCTA	3.77	4.24	0.825	0.277	1.55	2.47	-0.42	2.76	0.288	4.38
ATCGAAAGGTCGAAGATGAGTATACCCACCCGAA	-0.341	1.22	0.714	0.471	1.15	1.97	0.241	2.66	0.939	3.69
CCTGCTAGGCCAATGGTCAGCTAAAGCAGCTCGC	0.832	0.413	-1.62	-1.52	-0.65	-0.919	-0.736	-0.768	-0.677	0.755
TCGAGTAGGTTAGTCGGGGCATTCATCCAACATA	2.52	2.11	0.0178	-0.145	0.384	0.279	0.0478	0.5	-0.336	0.665
TAGCCTAGGTCAATGGGCCAGTATAGTACGCATC	1.98	3.19	-0.338	-0.429	0.9	0.686	-0.285	1.56	0.0956	3.67
CGAACTAGGTCATCGACAGGACAGTGAATAGTAA	8.14	8.42	4.29	4.27	2.79	1.76	0.984	2.53	2.3	3.88
TCTAGCATGCCAGAGGGTCACTCAAGAGGTACGG	0.74	0.403	-0.182	-1.1	0.757	1.74	-0.449	2.86	-0.513	2.11
TAGCCTAGGTCATTGGGCCTGTATAGTACGCATC	2.39	3.03	-0.124	-0.181	1.46	1.65	-0.0817	2.37	-0.457	3.55
CGTCAAAGTTCAACTATGGTAACGTAAAGCACGC	0.569	1.9	1.06	1.31	3.74	4.94	4.27	4.14	2.09	5.33
GCTGCTATGTCAGGTTGGTCAGCTAACGGGTACG	0.218	-0.36	-0.641	-1.12	-0.452	-0.319	-0.426	-0.149	-0.632	0.458
TAGAGTAGGTTAGTCGGGGCATTCAGCCAACATA	3.08	3.62	0.961	1.55	1.27	0.576	0.756	0.643	1.35	1.1
TCATATAGATAAATGCTAGGTGAAAGTCCGATCT	2.73	0.677	0.125	0.81	0.438	0.417	0.256	0.494	1.19	0.184
